Results filed as inconclusive are left out. The source made the active and inactive calls. Calls follow the shape of the dose curve; as a rule, active = well fitted curve in the direction sought with a large enough effect; inconclusive = small, poorly fitted or top-dose-only effect, or another doubt; inactive = no such curve, though single readings can be large; an effect the other way counts as inactive or inconclusive.
Columns and labels:
[1] = Inflammasome Signaling qHTS Counterscreen: IL-1-beta AlphaLISA counterscreen against the NCATS CANVASS Library (AID 1347381); conditions: Purified IL-1beta AlphaLISA signal interference counterscreen; series mostly up to 57.5 µM
Outline: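 Here, no cellular stimulation occurs; compounds in an 11-point series meet 4 pg purified IL-1-beta directly. Bead-based AlphaLISA detection follows (1 h acceptor/antibody, then 30 min donor, dark, room temperature), with excitation at 680 nm.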

[2] = Cytotoxicity qHTS for assessment of Hepg2 cells membrane integrity screened against the NCATS CANVASS Library (AID 1347387); conditions: HepG2 LDH release (CytoTox-ONE) fluorescence, 5 h; series mostly up to 46.1 µM
Outline: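 LDH release read by fluorescence (560 nm ex/590 nm em) after CytoTox-ONE addition and 10 min RT; signal tracks lysed cells. HepG2, 2000 cells/well, plated overnight; compound 5 hr, 37C, 5% CO2, final 0.59 nM - 46 uM, 11 points.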

[3] = qHTS for Activators of p53 Stress Response Pathway screened against the NCATS CANVASS Library (AID 1347388); conditions: p53RE-bla HCT-116, beta-lactamase reporter, 16 h; series mostly up to 46.1 µM
Outline: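 p53RE-bla HCT-116 cells (4000/well) were pre-incubated for 5 h, then treated with compound (11 points) for 16 h at 37C. After 2 h with CCF4, the 460/530 nm ratio gave reporter activation; CellTiter-Glo measured viability.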

[4] = qHTS assay for small molecule disruptors of mitochondrial membrane potential screened against the NCATS CANVASS Library (AID 1347389); conditions: HepG2 mitochondrial membrane potential, m-MPI red/green ratio, 1.5 h; series mostly up to 46.1 µM
Outline: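 Red/green fluorescence ratio read-out: J-aggregates ex 540/em 590 nm, monomers ex 490/em 535 nm. HepG2, 1 hr compound treatment, then 30 min Mito-MPS dye at 37C. 11-pt qHTS concentration series.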

[5] = qHTS for activators of Nrf2/ARE signaling pathway screened against the NCATS CANVASS Library (AID 1347391); conditions: ARE-bla HepG2, beta-lactamase reporter, 16 h; series mostly up to 46.1 µM
Outline: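 HepG2 ARE-bla; cpd 11-pt qHTS, 16 h 37C/5% CO2; CCF4 substrate 2 h RT; read ex 405 / em 460 + 530 nm. Viability by CellTiter-Glo luminescence, 30 min RT.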

[6] = qHTS for activators of dead-cell proteases activity screened against the NCATS CANVASS Library (AID 1347392); conditions: HepG2 cytotoxicity, dead-cell protease luminescence, 5 h; series mostly up to 46.1 µM
Outline: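 HepG2, 2000 cells/well, 18 h attach; cpd 11-pt, 5 h 37C 5% CO2; CytoTox-Glo (AAF-aminoluciferin) 15 min RT; luminescence read.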

[7] = qHTS for inhibitors of ER calcium dysfunction: SERCaMP assay screened against the NCATS CANVASS Library (AID 1347393); conditions: SH-SY5Y GLuc-SERCaMP secretion, thapsigargin, luminescence; series mostly up to 76.6 µM
Outline: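 SH-SY5Y GLuc-SERCaMP, 1000 cells/well, 4 h attach; cpd 16 h, 37C/5% CO2; thapsigargin (added as 6x 600 nM) 4 h; coelenterazine; luminescence. Reduced reporter release = ER Ca stabilization.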

[8] = Vero-766 cells viability qHTS against the NCATS CANVASS Library: Counterscreen for Zika virus inhibition assay (AID 1347394); conditions: Vero 766 viability, CellTiter-Glo luminescence, 72 h; series mostly up to 46.1 µM
Outline: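 This cytotoxicity counterscreen uses African green monkey Vero 766 cells in the absence of Zika virus. Compounds are incubated with cells for 72 h, and ATP-based luminescence reports viability.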

[9] = qHTS for inhibitors of Wild type Zika virus screened against the NCATS CANVASS Library (AID 1347396); conditions: Vero cells, Zika virus CPE, CellTiter-Glo, 72 h; series mostly up to 45.9 µM
Outline: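 Protection against wild-type Zika cytopathic effect is measured in African green monkey Vero 766 cells exposed to an 11-point compound series. Surviving cells are quantified by CellTiter Glo luminescence after 72 h.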

[10] = Viability qHTS for inhibitors of the SERCaMP assay screened against the NCATS CANVASS Library (AID 1347400); conditions: SH-SY5Y SERCaMP cells viability, CellTiter-Glo, 48 h; series mostly up to 92.2 µM
Outline: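 CellTiter-Glo luminescence readout after 48 h compound exposure (11-pnt qHTS series) of SH-SY5Y-GLuc SERCaMP MJH297 cells seeded at 1000 cells/well; bortezomib positive control.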

Measured: outcome

NCC(O)c1ccc(O)cc1 (stereo not given)
inactive: all assays above

Reference: PubChem BioAssay (NCATS)
